Reference: PubChem BioAssay AID591 (National Center for Advancing Translational Sciences (NCATS), 2007)
Out of some 59,000 compounds screened, about 60 (0.1%) were called active. How the calls were made is not given here. The sample as a whole holds a higher share of actives than the screen did.

Assay: qHTS Assay for Spectroscopic Profiling in A488 Spectral Region
Settings: compound autofluorescence; max dye equivalency: Compound Type: qHTS ECL - SigmaAldrich, active compounds read high unless noted; outcome: dye equivalency, Compound Type: qHTS ECL - MLSMR unless noted
Excerpt: NIH Molecular Libraries Screening Centers Network [MLSCN]
NIH Chemical Genomics Center [NCGC]
Occasionally, the artifactual effect may originate from the compounds own spectral or other biophysical properties which generally tend to track its assay concentration. Pre-screening/profiling the library with respect to the compounds spectral properties should help one exclude false positives early on. While the most informative fluorescent profiling data set is obtained by performing a full excitation and emission scan of each well by using a monochromator-based plate reader, such an approach is practical only on a very limited scale as scanning each well requires long time. An alternative approach, applied here, is to perform plate reader scans using selected excitation and emission wavelength pairs to generate a multidimensional relational database that correlates compound concentration and the respective relative fluorescence intensity at a given wavelength set. A standard curve of Alexa 488 (A488) present on each plate as six-point concentration series, was used to compute a normalized fluorescence response, termed dye-equivalent concentration, for each compound at each concentration.
NCGC Assay Protocol Summary:
100 mM Tris buffer, pH 8.0
The wells in columns 1 through 4 of a Kalypsys polypropylene 1536-well compound plate were filled with standard solutions of fluorophore corresponding to the spectral region of interest. Solutions of A488 were placed in the following wells: Y1, Z1: 3 mM, Y2, Z2: 300 uM, Y3, Z3: 30 uM, Y4, Z4: zero (DMSO), AA1, AB1: 3 uM, AA2, AB2: 900 nM, AA3, AB3: 300 nM, AA4, AB4: zero (DMSO).
Six uL of buffer were dispensed to 1536-well Greiner black plates. Compounds and dye standards (23 nL) were transferred via Kalypsys PinTool. The plates were incubated for 15 min at room temperature, and then read on ViewLux (Perkin-Elmer) High-throughput CCD imager using 480 nm and 540 nm excitation and emission filter set.
Keywords: NIH Roadmap, MLSCN, MLI, MLSMR, qHTS, NCGC, A488, A-488, Fluorescent Profiling.

outcome, inactive:
Cc1ccc2[nH]c(=O)c(-c3nc4c(C)cccn4c3NCc3ccco3)cc2c1
Cc1noc(C)c1C(=O)OCC(=O)/C=C1\N(C)c2ccccc2C1(C)C
COc1ccc(-c2nc3cnc(N(C)C)nc3n(Cc3cccs3)c2=O)cc1 inactive [dye equivalency, Compound Type: qHTS ECL - Pharmacopeia]
c1ccc(-c2cn3cccnc3n2)cc1
COc1ccc(C2/C(=C(/O)c3ccc(OC(C)C)cc3)C(=O)C(=O)N2CCCN2CCOCC2)cc1 (stereo not drawn)
CC(C)NC(=O)N1CC[C@@]2(CCCN(C(=O)c3ccco3)C2)C1 inactive [dye equivalency, Compound Type: qHTS ECL - Pharmacopeia]
C=CCOc1ccc(C2/C(=C(\O)c3c(C)[nH]c(C(=O)OC)c3C)C(=O)C(=O)N2CCN(C)C)cc1 (stereo not drawn) inactive [dye equivalency, Compound Type: qHTS ECL - DPISMR]
O=c1c(-c2ccc(F)cc2)nc2cnc(N3CCOCC3)nc2n1-c1ccccc1 inactive [dye equivalency, Compound Type: qHTS ECL - Pharmacopeia]
CCOc1ccc(NC(=O)Nc2ccc(N(C)C(C)=O)cc2)cc1 inactive [dye equivalency, Compound Type: qHTS ECL - DPISMR]
O=C(Nc1ccccc1)N(Cc1cccnc1)Cc1ccco1 inactive [dye equivalency, Compound Type: qHTS ECL - DPISMR]
COc1cc(OC)cc(C(=O)Nc2ccc(-c3nc4ccccc4o3)c(O)c2)c1
ClC(Cl)(Cl)C(N1CCN(c2ccccc2)CC1)N1CCN(c2ccccc2)CC1 inactive [dye equivalency, Compound Type: qHTS ECL - NCI]
Cc1cccc(N)c1SC1CCCCC1O (stereo not drawn)
CCc1nc(C)cn1S(=O)(=O)c1cc(OC)c(C)cc1C
O=C(NCc1ccc(Cl)cc1)c1cc2c(nc3sccn32)s1
CCCN1C(=O)C(NS(=O)(=O)c2ccc(N)cc2)(C(F)(F)F)C(C(=O)OC)=C1C (stereo not drawn) inactive [dye equivalency, Compound Type: qHTS ECL - DPISMR]
O=C(CSc1nnc(-c2ccncc2)n1C1CCCCC1)Nc1ccccc1
COc1ccccc1CNc1ncncc1-c1cccnc1 inactive [dye equivalency, Compound Type: qHTS ECL - Pharmacopeia]
Cc1ccc(C(=O)NC2CC(C)(C)NC(C)(C)C2)c(C)c1
Cc1ccccc1C(OCC(O)CN1CCCCC1CCO)c1ccccc1 (stereo not drawn)
O=C(NC1CCCCC1)N1CCc2[nH]c3ccccc3c2C1 inactive [dye equivalency, Compound Type: qHTS ECL - DPISMR]
CCOC(=O)C1CCN(Cc2coc3ccc(Cl)cc3c2=O)CC1 inactive [dye equivalency, Compound Type: qHTS ECL - DPISMR]
COC(=O)c1ccc(Oc2nc(NC(C)C)nc(SC)n2)cc1 inactive [dye equivalency, Compound Type: qHTS ECL - DPISMR]
COCCn1c(=O)c(-c2cc(F)cc(F)c2)nc2cnc(N3CCNCC3)nc21 inactive [dye equivalency, Compound Type: qHTS ECL - Pharmacopeia]
CC(=NC1CCN(Cc2ccccc2)CC1)c1c(O)[nH]c(=O)[nH]c1=O inactive [dye equivalency, Compound Type: qHTS ECL - DPISMR]
CCCOP(=O)(c1ccc(N(C)C)cc1)C(O)c1cc(OC)c(OC)c(OC)c1 (stereo not drawn) inactive [dye equivalency, Compound Type: qHTS ECL - DPISMR]
COc1ccccc1-c1nc(NCc2cccs2)c2ccccc2n1 inactive [dye equivalency, Compound Type: qHTS ECL - Pharmacopeia]
CC(=O)N1CCC(C(=O)Nc2nc(-c3ccccc3)ns2)CC1 inactive [dye equivalency, Compound Type: qHTS ECL - DPISMR]
N#Cc1cccc(-c2ccc3ncnc(NCc4cccs4)c3c2)c1 inactive [dye equivalency, Compound Type: qHTS ECL - Pharmacopeia]
COc1ncc2nc(-c3ccc(Cl)cc3)c(=O)n(-c3ccccc3)c2n1 inactive [dye equivalency, Compound Type: qHTS ECL - Pharmacopeia]
COc1ccc2c3c(c(=O)oc2c1OCC(=O)C(C)(C)C)CCCC3 inactive [dye equivalency, Compound Type: qHTS ECL - DPISMR]
CCOc1ccccc1-n1c(SCC(=O)N2CCCC2)nnc1-c1ccoc1C
CCOC(=O)N1CCC(NC(=O)CN2C(=O)COc3ccc(C(C)(C)C)cc32)CC1 inactive [dye equivalency, Compound Type: qHTS ECL - DPISMR]
CC1(C)CC(=O)C=C(NCc2ccncc2)C1
Oc1ccc2ccccc2c1C=NCc1c(O)ccc2ccccc12 inactive [dye equivalency, Compound Type: qHTS ECL - NCI]
COc1cccc(NS(=O)(=O)c2ccc3[nH]cc(C(=O)NCCCOC(C)C)c(=O)c3c2)c1
O=c1c2c(nc3n1CCCCC3)sc1c(O)cccc12
O=C(CN1CCN(c2ccc(F)cc2)CC1)Nc1cccc(C(F)(F)F)c1 inactive [dye equivalency, Compound Type: qHTS ECL - DPISMR]
CCc1c(C)nc(N)n2c(SCC(=O)N3CCN(c4ccccc4)CC3)nnc12
O=C(Nc1cccc(F)c1)N1CCC2(CC1)CCN(S(=O)(=O)c1ccccc1)CC2 inactive [dye equivalency, Compound Type: qHTS ECL - Pharmacopeia]
COc1ccc(-c2nnc(SCC(=O)c3ccco3)n2-c2ccccc2)cc1
CCn1c(SCC(=O)NCC2CCCO2)nc2cc(S(=O)(=O)N3CCCCC3)ccc21 (stereo not drawn)
O=c1c(-c2cccs2)nc2cnc(Oc3ccccc3)nc2n1-c1ccccc1 inactive [dye equivalency, Compound Type: qHTS ECL - Pharmacopeia]
